# This is a sample that favours compounds with a hit; in the whole collection about 2.3% have one here.
# GLS inh – blocks human kidney-isoform glutaminase activity; GLS enzymatic activity, qHTS titration; Potency, µM (titrated, usually from 45.5 µM), hits mostly inhibitors; actives 0.21% (n = 410,000); AID 624170
#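 Human kidney-isoform GLS in 45 mM KH2PO4 pH 8.2, 0.02% Tween-20, with compound, started with 1mM L-Glutamine (added stock). Glutamate oxidase/HRP/Amplex red coupled fluorescence read at start and after 30 min at RT.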
# PTHR1 ag – PTHR1 (human) receptor agonism; Q03431; HEK293 GP2 PTHR1 cells, GloSensor cAMP luminescence, 1 h; Potency, µM (highest dose often 115 µM), actives largely listed as activators; actives 0.075% (n = 410,000); note: nearly all actives have a fitted effect of over 55% in size
#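 HEK-293-derived GP2 cells expressing PTHR1 and a GloSensor cAMP reporter, 3,000/well, plated overnight, given luciferin plus IBMX (each 0.5 mM as added) for 1 h at 37 °C, then compound for 1 h at 37 °C. Luminescence was read after 15 min at room temperature.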
# GLP1R inv ag – inverse agonists of human GLP-1 receptor; Potency, µM (top dose mostly 38.3 µM), usual class: inhibitors; HEK293 GLP-1R CRE-luciferase, luminescence, 24 h; GLP-1R form is constitutively active; actives 1.6% (n = 410,000); AID 624417; note: nearly all actives have a fitted effect of over 55% in size
# Target sequence (P43220 whole entry, looked up): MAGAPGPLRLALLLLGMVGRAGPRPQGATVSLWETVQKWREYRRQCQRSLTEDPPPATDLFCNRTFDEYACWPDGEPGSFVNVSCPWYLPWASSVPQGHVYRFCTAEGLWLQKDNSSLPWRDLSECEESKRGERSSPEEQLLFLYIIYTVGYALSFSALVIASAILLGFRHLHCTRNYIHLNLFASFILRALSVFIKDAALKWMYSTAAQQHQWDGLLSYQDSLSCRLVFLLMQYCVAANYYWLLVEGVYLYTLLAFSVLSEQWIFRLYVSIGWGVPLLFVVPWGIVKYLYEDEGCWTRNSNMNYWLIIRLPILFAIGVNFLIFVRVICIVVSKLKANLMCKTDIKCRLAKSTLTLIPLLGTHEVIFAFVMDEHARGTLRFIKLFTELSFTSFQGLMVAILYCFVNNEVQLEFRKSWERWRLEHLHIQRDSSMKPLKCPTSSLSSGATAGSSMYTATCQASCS
#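 Readout was luciferase luminescence, measured 12 min after detection reagent at room temperature. Beforehand, GLP-1R reporter HEK293 cells had sat 12 h, then received compounds for 24 hr at 37 deg C.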
# Glioma ERSR ind – inducers of ER stress response in human glioma cells; Potency, µM, actives largely listed as activators; actives 0.02% (n = 420,000); U87-MG GRP78 promoter luciferase reporter, 16 h; AID 602332; note: series mostly up to about 76 µM; nearly all actives have a fitted effect of over 35% in size
#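 Stably transfected U87-MG human glioma cells carrying a GRP78-based luminescent sensor were seeded at 1000 cells/well, pin-dosed with compounds and incubated 16 h. Luciferase reagent was then added, and end-point luminescence was read after 10 min at room temperature.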
# GLP-1R agonist – GLP-1 receptor (human) agonism | AID 624172 | actives 0.007% (n = 380,000) | Potency, µM (doses to about 45.6 µM), usual class: activators | P43220 | HEK293 GLP-1R CRE-luciferase, luminescence, 4-6 h; cells express a hypersensitive GLP-1R form
# 12-LOX inh – blocks human arachidonate 12S-lipoxygenase; purified 12hLO, xylenol orange hydroperoxide absorbance; AID 1671190; actives 1.1% (n = 580,000); P18054; Potency, µM (top dose mostly 108 µM), actives largely listed as inhibitors
#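 Purified human 12hLO at 150 nM in 25 mM Hepes, 0.01% Triton X-100, pH 7.0, preincubated 15 min at room temperature with compound. Reaction started with 40 uM arachidonic acid, 30 min at room temperature. Hydroperoxide measured by Fe-xylenol orange, 573/405 nm absorbance ratio.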
# A number is an active result; 0 = inactive; ? = inconclusive; - = not tested or not shown; ! = not confirmed by another sample. Calls come from the whole dose curve; as a rule, active = well fitted curve in the direction sought with a large enough effect; inconclusive = small, poorly fitted or top-dose-only effect, or another doubt; inactive = no such curve, though single readings can be large; an effect the other way counts as inactive or inconclusive.
SMILES,GLS inh,PTHR1 ag,GLP1R inv ag,Glioma ERSR ind,GLP-1R agonist,12-LOX inh
CCCCn1c2nc3ccccc3nc2c2c(=O)n(CCC(C)C)cnc21,0,0,0,0,0,0
CC(NC(=O)c1nn(C)c(=O)c2ccccc12)c1ccc(-c2ccccc2)cc1 (configuration not stated),-,-,-,-,-,0
CCN1CCN(c2ncc3c(n2)CCN(Cc2sccc2C)C3)CC1,0,0,?,0,-,?
CC(=O)Nc1ccc(/C(C)=N/NC(=O)c2ccc(F)cc2)cc1,0,0,0,0,0,0
COC(=O)C1=CN(Cc2ccc(OC)cc2)C=C(C(=O)OC)C1c1cc(OC)c(OC)c(OC)c1,0,0,?,0,5µM,-
CC1Cc2ccccc2N1S(=O)(=O)c1nnc(NC(=O)c2ccccc2Br)s1 (configuration not stated),0,0,10µM,0,-,?
COc1cc(/C=N\NC(=O)CNC(=O)C(c2ccccc2)c2ccccc2)ccc1O,11µM,0,0,0,0,0
Cc1ccc(NC(NC(=O)c2ccc(Cl)cc2)C(Cl)(Cl)Cl)cc1 (configuration not stated),-,-,-,-,-,0
C=C(C)CNC(=S)N/N=C/c1ccco1,0,0,4.47µM,0,0,0
Cc1cc(Br)cc2c1N(Cc1ccccc1OC(C)C)C(=O)C2=O,?,0,?,-,-,4.5µM!
Cn1c(CN(CCN2CCCCC2)CC2CCCN(C3CCCC3)C2)nc2ccccc21 (configuration not stated),-,-,-,-,-,0
CCC(=O)Nc1cccc(-c2nc3cc(OC)ccc3o2)c1,-,-,-,-,-,0
CCCCCC(=O)Nc1cc(S(=O)(=O)O)cc2cc(S(=O)(=O)O)cc(O)c12,1.8µM,0,0,0,0,?
O=C(Nc1cc(S(=O)(=O)N2CCCCC2)ccc1N1CCOCC1)c1ccc(F)cc1,0,0,0,0,0,0
COc1ccccc1NS(=O)(=O)c1cc(NC(=S)NCCN2CCOCC2)ccc1N1CCOCC1,0,0,0,0,0,50.1µM
CC(Sc1nnc2c(Cl)cc(C(F)(F)F)cn12)c1ccccc1 (configuration not stated),-,-,-,-,-,0
Cc1cccc(-c2nc3cc(NC(=O)c4ccc(C)c([N+](=O)[O-])c4)ccc3o2)c1,-,-,-,-,-,0
COc1ccccc1NC(=S)Nc1ccccn1,0,0,?,0,0,40µM
N=C(N)c1ccc(OCc2ccncc2)cc1,-,-,-,-,-,8.91µM
COc1ccc(N2CCN(C(c3ccccc3)c3nnnn3Cc3ccc(F)cc3)CC2)cc1 (configuration not stated),0,0,13µM,0,0,0
CCOC(=O)/C(C(N)=NC)=C(\O)c1ccccc1,0,0,0,0,0,0
O=C(Cc1ccccc1)Nc1sc2c(c1C(=O)Nc1ccc(Cl)cc1)CCCC2,0,0,0,0,-,16µM
Cc1c(NCC(=O)Nc2ccccc2C(C)C)cccc1C(=O)N1CCc2sccc2C1,-,-,-,-,-,0
O=C(CCc1cccs1)Nc1ccc(N2CCOCC2)cn1,-,-,-,-,-,0
COc1ccc(CCN(C)C(=O)c2cccc3c(=O)c(C)c(-c4ccccc4)oc23)cc1OC,-,-,-,-,-,0
SMILES,GLS inh,PTHR1 ag,GLP1R inv ag,Glioma ERSR ind,GLP-1R agonist,12-LOX inh
CCC(C)(CNC(=O)c1cc(=O)c2ccccc2o1)N1CCOCC1 (configuration not stated),-,-,-,-,-,0
CC(C)(C)c1ccc(C(=O)Nc2ccccc2F)cc1,-,-,-,-,-,0
CC(Sc1nnc(CN2CCCC2)n1Cc1ccccc1)C(=O)Nc1ccc(F)c(F)c1F (configuration not stated),0,0,5.01µM,0,0,0
N#Cc1ccccc1NC(=O)CN(Cc1ccccc1)Cc1ccccc1,0,0,7.08µM,0,0,0
COc1cc(/C=C2/C(=O)NN(c3cccc(F)c3)C2=O)ccc1OC(=O)c1ccco1,?,0,?,?,0,45µM
CCc1ccc(NC(=O)CCS(=O)(=O)c2ccc3c(c2)n(C)c(=O)c(=O)n3C)cc1,0,0,0,-,-,0
COC(=O)Cn1cc(/C=C/c2cc[n+](C)cc2)c2ccccc21,0,0,0,0,0,?
CCc1ccc(C2=C(C)C(=NCC(=O)Nc3cccc(Cl)c3C)NS2(=O)=O)cc1,-,-,-,-,-,0
CSc1ccc(CN(C)C(=O)c2cccc(S(=O)(=O)NCc3ccccc3)c2)cc1,0,0,5.01µM,0,0,0
Cc1nc(NC(=O)CSc2nc3ccccc3s2)sc1C(=O)N(C)C,0,0,0,0,0,40µM
CCCC1Cc2c(sc3nc(SCC(=O)c4ccc(F)cc4)nc(N)c23)CO1 (configuration not stated),-,-,-,-,-,0
CCC(CC)C(=O)N(C)c1c(C)nc2c(OCc3cc(Cl)cc(Cl)c3)cccn12,0,0,11µM,0,0,0
CC[N+]1(C)CCC(O)(/C=C/c2ccccc2)C(C(=O)/C=C/c2ccccc2)C1 (configuration not stated),0,0,10µM,0,0,0
CCOc1ccc(Nc2nc(N)c3ccccc3n2)cc1,0,0,2.2µM,0,0,0
COc1ccccc1NC(=S)NCCC(c1ccccc1)c1ccccc1,0,0,?,0,0,35.5µM
CCOCCn1c(N2CCN(Cc3ccc(C)cc3)CC2)nc2c1c(=O)[nH]c(=O)n2C,-,-,-,-,-,0
O=[N+]([O-])c1cccc(SSc2cccc([N+](=O)[O-])c2)c1,0,0,?,0,0,2.51µM
CCCC1=Nc2cc(C(=O)NCc3ccc(OC)cc3)ccc2Sc2ccc(C)cc21,0,0,4.47µM,0,0,0
Cn1cnnc1SCC(=O)c1cc2ccccc2oc1=O,0,0,0,0,0,6.3µM
Cn1c(=O)c2c(ncn2CC(O)COCc2ccccc2)n(C)c1=O (configuration not stated),-,-,-,-,-,0
CCCCCC(=O)N1C[C@H](O)[C@@H](n2cc(-c3ccc(F)cc3)nn2)C[C@@H]1c1ccc(Cl)cc1,0,0,10µM,0,0,0
CCOc1ccc(-c2nc(N)ncc2-c2ccc(OC)cc2)c(O)c1,0,0,0,0,0,0
O=C(Nc1cc(S(=O)(=O)N2CCOCC2)ccc1N1CCCC1)c1ccc(F)cc1,0,0,0,0,0,39.8µM
CCCCn1c(SCC(=O)N2c3ccccc3Sc3ccccc32)nc2c1c(=O)n(C)c(=O)n2C,0,0,11µM,0,0,0
CC(=O)C1=C(O)C(=Cc2ccccc2)OC1=O,0,0,0,0,0,14µM
CN1C[C@@H](NC(=O)Nc2ccccc2)C[C@H]1c1nc(-c2ccccc2)no1,-,-,-,-,-,28.2µM
Cc1ccc(C(=O)/C=C/c2ccc(F)cc2)o1,0,0,0,0,0,0
CC(C)(c1ccccc1)c1ccc(OCC(O)CNC2CCN(Cc3ccccc3)CC2)cc1 (configuration not stated),0,0,1.8µM,0,0,?
COc1cccc(-c2csc(N3CCN(C(=O)Nc4ccccc4Cl)CC3)n2)c1,0,0,?,0,0,0

# Screening results (PubChem)
